Assay results as given in PubChem BioAssay (NCI).
About 83,000 compounds went through this panel and 20% of them were active in at least one assay; those are over-represented in the sample as a whole.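 For each line, cells grew in 96-well plates with the test compound present at a single concentration for 48 hours.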 Values without a mark were called inactive. Activity calls are given as the source filed them. The calls were made as follows: active = growth percent below 10; inactive = the rest.

Experiments:
Assay in all cases: NCI-60 one-dose screen, 48 h (100 = growth as untreated, 0 = no growth, -100 = all killed)
Conditions in all cases: 10 µM unless noted
NCI-H23 lung = test system: NCI-H23 lung
NCI-H226 lung = test system: NCI-H226 lung
NCI-H322M lung = test system: NCI-H322M lung
HOP-62 NSCLC = test system: HOP-62 NSCLC
NCI-H460 lung = test system: NCI-H460 lung
HOP-92 NSCLC = test system: HOP-92 NSCLC
NCI-H522 lung = test system: NCI-H522 lung
A549/ATCC NSCLC = test system: A549/ATCC NSCLC
786-0 renal = test system: 786-0 renal
COLO 205 colon = test system: COLO 205 colon

SMILES	growth (NCI-H23 lung)	growth (NCI-H226 lung)	growth (NCI-H322M lung)	growth (HOP-62 NSCLC)	growth (NCI-H460 lung)	growth (HOP-92 NSCLC)	growth (NCI-H522 lung)	growth (A549/ATCC NSCLC)	growth (786-0 renal)	growth (COLO 205 colon)
Cn1c(C(N)=O)cc2c1-c1nc(NC3CCCCC3)ncc1CCC2	93.7%	70.9%	110%	90%	94.3%	6.02% (active)	94.9%	92.2%	91.2%	113%
NC(N)=NC(N)=Nc1ccccc1-c1ccccc1	100%	111%	105%	115%	105%	109%	106%	105%	106%	125%
c1ccc([P+](CCC[P+](c2ccccc2)(c2ccccc2)c2ccccc2)(c2ccccc2)c2ccccc2)cc1	89%	101%	79.5%	75.3%	77.6%	20.1%	43.1%	86.9%	92.5%	45.4%
Cc1ccc(S(=O)(=O)NCCCNc2nccc(-c3c(-c4ccccc4)nc4sccn34)n2)cc1	76.2%	49.4%	78.4%	124%	52%	93.8%	54.1%	58.4%	38.7%	46.6%
Cc1ccc(S(=O)(=O)N2CCC(C(=O)Nc3ccc(F)cc3F)CC2)cc1	95.8%	87.9%	112%	96.2%	107%	82.2%	102%	91.8%	89.9%	99.3%
COc1ccc(/C=C/C(=O)c2ccc(NC(=O)CN3CCN(c4cc5c(cc4F)c(=O)c(C(=O)O)cn5C4CC4)CC3)cc2)cc1	99.6%	94.8%	96.1%	98.2%	112%	90.6%	111%	96.8%	89.8%	120%
CCN(Cc1ccc(CN(CC)C(=O)C(Br)Br)cc1)C(=O)C(Br)Br	43.3%	59.1%	26.3%	74.8%	2.41% (active)	60.7%	32.5%	25.2%	59.4%	3.56% (active)
O=C(Nc1ccc(F)c(Cl)c1)c1n[nH]c(=O)c2ccccc12	106%	97.2%	113%	102%	107%	96.9%	99.6%	91.8%	115%	105%
O=C(/C=C/CN1CCCCC1)Nc1cc2c(Nc3ccc(F)c(Cl)c3F)ncnc2cc1OCCOC(F)F	26.3%	28.6%	5.03% (active)	20.6%	21.7%	-39.2% (active)	-32% (active)	18.2%	10.7%	24.8%
CCC1CCc2nc3sc(C(=O)Nc4cccc(C)c4)c(N)c3cc2C1 (stereo not given)	101%	96%	94.8%	87%	88.1%	55.2%	71.5%	77.3%	94.9%	93%
Clc1nc(-c2cccnc2)nc2sc3c(c12)CCCCCC3	99.5%	98.6%	102%	97.5%	107%	86.2%	85.7%	94.8%	101%	107%
CN(C)c1ncc(-c2ccc(C(F)(F)F)cc2)c(NC2CCCCCC2)n1	58.5%	61.9%	95.4%	88.2%	55.4%	-1.97% (active)	43.6%	57.5%	67.2%	50%
Cc1cc(Nc2nc(C(=O)Nc3ccccc3)nc3ccccc23)n[nH]1	77.5%	67.1%	56.5%	60%	37.6%	51.2%	59%	62.4%	56.2%	76%
CCCCCc1c(C)[nH]c(/C=c2\[nH]/c(=C3/C=c4ccccc4=N3)cc2OC)c1C	-42.1% (active)	-16.4% (active)	-8.17% (active)	-56.7% (active)	2.12% (active)	-56.8% (active)	-45.8% (active)	-21.8% (active)	-68.3% (active)	-76.5% (active)
COc1cc(-c2cc(/C=C3\CCCCC3=O)[nH]n2)cc(OC)c1OC	95.5%	94.6%	95.3%	99.3%	104%	86.4%	76.9%	95.1%	98.1%	108%
COc1ccc(/C(=N\O)c2cc(OC)c(OC)c(OC)c2)c(OC)c1N	34.7%	78.2%	48.4%	39.7%	6.35% (active)	78.7%	-9.39% (active)	43.2%	34.7%	-0.741% (active)
O=C(O)c1ccc(-n2cc(CNc3ccc(C(F)(F)F)cc3)c(-c3ccccc3)n2)cc1	91.6%	104%	101%	90.5%	94.3%	83.8%	94.3%	72.5%	99.1%	107%
Nc1ccccc1C#C/C=C\C#Cc1cccc(O)c1	97.3%	95.4%	93.6%	40.2%	34.7%	-30.1% (active)	52.9%	64.5%	61.5%	81.2%
CCC1=C[C@@H]2CN(C1)Cc1c([nH]c3ccccc13)[C@@](C(=O)OC)(c1cc3c(cc1OC)N(C=O)[C@H]1[C@@](O)(C(=O)OC)[C@H](OC(C)=O)[C@]4(CC)[C@@H]5C[C@@H]5CN5CC[C@]31[C@@H]54)C2	15.7%	35.4%	48.8%	34%	6.63% (active)	-16.4% (active)	-0.697% (active)	11%	25.8%	-78.5% (active)
COc1ccc(NC(=O)CSc2nc3ccccc3c(=O)n2Cc2cc(OC)c(OC)c(OC)c2)cc1	92.5%	88.3%	94.5%	91.4%	101%	58.8%	66.7%	99.3%	92.5%	107%
CC(=O)n1cc([C@H]2CC[C@H](c3cn(C(C)=O)c4ccccc34)c3c2[nH]c2ccccc32)c2ccccc21	75.7%	89.4%	77.6%	70.7%	90.4%	85.3%	65.1%	70%	93.5%	94.5%
CC(Br)C(OC(=O)c1ccccc1Cl)c1cc2c(cc1Br)OCO2 (stereo not given)	78.3%	76.6%	82.7%	108%	91.8%	68.5%	87.9%	91.5%	80.7%	126%
COC(=O)CCCCCN=Cc1c(O)c(O)c(C(C)C)c2cc(C)c(-c3c(C)cc4c(C(C)C)c(O)c(O)c(C=NCCCCCC(=O)OC)c4c3O)c(O)c12	19.3%	54.9%	32%	18.8%	8.12% (active)	-5.66% (active)	-21.8% (active)	20.8%	28.1%	13.6%
O=C(/C=C/CN1CCOCC1)Nc1cc2c(Nc3cccc(Cl)c3F)ncnc2cc1OCCOC(F)F	85.4%	80.1%	4.9% (active)	70.5%	93%	18.9%	6.03% (active)	52.7%	53.4%	95.1%
CN(C)c1ccc(-c2ccc(-c3ccc(C(=N)N)cn3)o2)cc1	20.9%	21.3%	-0.109% (active)	-69.8% (active)	-86.8% (active)	-61.2% (active)	-72.9% (active)	-48.7% (active)	-66.6% (active)	-93.7% (active)
Cc1ccc2c(c1)C(C)Cc1c(N(C)C)ncnc1N2C (stereo not given)	50.5%	81.8%	81.2%	36.4%	15.5%	52.4%	4.76% (active)	49.3%	34.8%	32.4%
COc1cccc(NC(=O)c2sc3nc4c(cc3c2N)CCCC4)c1	32.3%	57.2%	38.9%	27.7%	12%	43.6%	4.31% (active)	17.4%	34.3%	49.2%
